# Assay results taken from PubChem BioAssay (Tox21).
# Inconclusive results are not listed. A number with no mark means an inactive call. The source made the active and inactive calls. Calls come from the whole dose curve.
# Test: qHTS assay for small molecule disruptors of the mitochondrial membrane potential - cell viability (AID 720634);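 note: human HepG2 liver cancer cells; nearly all actives have a fitted effect of over 20% in size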
# Details: HepG2 viability, ATP luminescence (CellTiter-Glo), 1 h; series mostly up to 83.2 µM; activity change, negative = cytotoxicity: at the top concentration
# Source text: U.S. Tox21 Program National Center for Advancing Translational Sciences [NCATS] NIH Chemical Genomics Center [NCGC] U.S. Environmental Protection Agency [EPA] National Institutes of Environmental Health Sciences [NIEHS] National Toxicology Program [NTP] U.S. Food and Drug Administration [FDA] Tox21 Assay Overview: Mitochondrial membrane potential (MMP), one of the parameters for mitochondrial function, is generated by mitochondrial electron transport chain that creates an electrochemical gradient by a series of redox reactions. This gradient drives the synthesis of ATP, a crucial molecule for various cellular processes. Measuring MMP in living cells is commonly used to assess the effect of chemicals on mitochondrial function; decreases in MMP can be detected using lipophilic cationic fluorescent dyes. […] The dye accumulates in the mitochondria of healthy cells as aggregates, with red fluorescence. The mitochondrial potential decreases and the dye could not accumulate in the mitochondria and remains in the cytoplasm in monomers, with green fluorescence. In addition to the mitochondrial potential assay, these cells were also used to test the cytotoxicity by determining the cell viability in the culture based on the quantitation of ATP present. The cytotoxicity was measured in the same assay well of MMP assay.
# Tox21 Assay Protocol Summary: 2,000 HepG2 cells in 5 uL/well were dispensed into black, clear-bottom 1536-well plates using a Multidrop Combi (Thermo Scientific) dispenser. The assay plates were incubated for an overnight at 37 C to allow cells to attach to the wells, followed by the transfer of 23 nL compound or DMSO vehicle by a pin tool (Kalypsys). The plates were incubated for 1 hr at 37 C and 5% CO2, followed by the addition of 5 uL of 2X m-MPI dye into each well using Flying Reagent Dispenser (Aurora Discovery) and then CellTiter-Glo reagent was added at 4 uL/well and incubated 30 min at room temperature. Then luminescence intensity was quantified on a ViewLux CCD-based plate reader.
# % is set by controls: 0 for no effect and ±100 for the full control effect.
SMILES,"activity change, negative = cytotoxicity",Potency
CC(=O)OCC1=C(C(=O)O)N2C(=O)[C@@H](N)[C@H]2SC1,10.5% [at 39.1 µM],
CCC(=O)OC1(c2ccccc2)CCN(C)CC1,-2.15% [at 95.3 µM],
CCC1(CC)C(=O)C=CNC1=O,0.622%,
CCSC(=O)Cl,-9.23% [at 95.3 µM],
CNC(=O)NC(O)C(Cl)(Cl)Cl (stereo not given),-4.85%,
CCN[C@@H](C)Cc1cccc(C(F)(F)F)c1,2.46%,
NC(=O)OCCCc1ccccc1,3.44%,
O=C1CC(=O)NC(=O)N1,11.4%,
N=C(N)[Se],-2.04% [at 95.3 µM],
CN=CNc1ccc(C)cc1C,12.1%,
O=C(NC(O)C(Cl)(Cl)Cl)NC(O)C(Cl)(Cl)Cl (stereo not given),-1.44%,
C=CCc1cc(OC)c2c(c1)OCO2,5.35% [at 95.3 µM],
C#CC(C)(C)O,4.93% [at 95.3 µM],
CNC(=O)Oc1ccccc1C(C)C,-12.7%,
CC(O)CCl (stereo not given),5.69%,
CCCOc1nn(C(=O)NS(=O)(=O)c2ccccc2C(=O)OC)c(=O)n1C,10.9%,
C[C@@H](N)[C@@H](O)c1ccccc1,-10% [at 39.1 µM],
CC[C@H](N)c1ccccc1,-8.19%,
Cc1cc(OC(=O)N(C)C)nn1C(=O)N(C)C,1.27%,
CCOC(=O)COc1ccc(Cl)cc1Cl,3.8%,

SMILES,"activity change, negative = cytotoxicity",Potency
CC(Cl)(Cl)Cl,7.61%,
CN(C)C(=O)Oc1cc(OC(=O)N(C)C)cc(C(O)CNC(C)(C)C)c1 (stereo not given),15.5% [at 39.1 µM],
CCOc1cc(OP(=S)(OC)OC)nc(CC)n1,-9.6%,
NCC1(CC(=O)O)CCCCC1,3.49% [at 39.1 µM],
N#CN,,inactive
O=C1CCCCC1Cl (stereo not given),15.9% [at 95.3 µM],
NCCOS(=O)(=O)O,10.8%,
O=C(Cl)/C=C/C(=O)Cl,9.06% [at 95.3 µM],
CS(=O)(=O)c1ccc(C(=O)C2C(=O)CCCC2=O)c(Cl)c1COCC(F)(F)F,5.04%,
COC(=O)c1ccccc1CS(=O)(=O)NC(=O)Nc1nc(OC)cc(OC)n1,12.1%,
CCN[C@@H](C)Cc1ccccc1,17.9% [at 95.3 µM],
CC(C)(N)Cc1ccc(Cl)cc1,4.62%,
[O-][Br+2]([O-])O,-6.98%,
CCOC(=O)C(SP(=S)(OC)OC)c1ccccc1 (stereo not given),-10.9%,
CS(=O)(=O)Cl,-11.5% [at 95.3 µM],
CN(CCO)CCO,-5.12% [at 95.3 µM],
CCCCCCCCSC(=O)Oc1cc(Cl)nnc1-c1ccccc1,-25.5%,
CCc1cc(OC)c(C[C@H](C)N)cc1OC,-2.02% [at 95.3 µM],
CCCN1CCC[C@@H]2Cc3[nH]ncc3C[C@H]21,6.02%,
C#CCOC(=O)/C=C(C)/C=C/CC(C)CCCC(C)C (stereo not given),-10.5%,
